nsP2pro primary – CHIKV nsP2 protease inhibition, primary qHTS; Q8JUX6; FRET peptide cleavage, nsP2pro, fluorescence 1 h; Potency, µM (highest dose often 24.9 µM), for inactives: at the highest dose activity change, negative = inhibition, most hits filed as inhibitors; 31,000 compounds, 1.1% hits; AID 1964107; further: nearly all actives have a fitted effect of over 60% in size
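Purified recombinant nsP2pro (150 nM final) in 10 mM Tris-HCl pH 8.0 with 0.01% Tween 20 was preincubated 15 min at room temperature with compound (7 concentrations, up to 25 uM). FRET peptide 2 substrate (2.5 uM final) was then added; fluorescence was read after 1 h.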
CHIKV nsP2 cell – inhibits CHIKV nsP2 protease in cells; Potency, µM (doses to about 51.1 µM), for the others: top-dose activity change, negative = inhibition, usual class: inhibitors; cell-based CHIKV nsP2 protease reporter assay; 450 compounds, 10% hits; shares compounds with nsP2pro primary; further: nearly all actives have a fitted effect of over 70% in size
Target sequence (Q8JUX6 220-798 limits assumed): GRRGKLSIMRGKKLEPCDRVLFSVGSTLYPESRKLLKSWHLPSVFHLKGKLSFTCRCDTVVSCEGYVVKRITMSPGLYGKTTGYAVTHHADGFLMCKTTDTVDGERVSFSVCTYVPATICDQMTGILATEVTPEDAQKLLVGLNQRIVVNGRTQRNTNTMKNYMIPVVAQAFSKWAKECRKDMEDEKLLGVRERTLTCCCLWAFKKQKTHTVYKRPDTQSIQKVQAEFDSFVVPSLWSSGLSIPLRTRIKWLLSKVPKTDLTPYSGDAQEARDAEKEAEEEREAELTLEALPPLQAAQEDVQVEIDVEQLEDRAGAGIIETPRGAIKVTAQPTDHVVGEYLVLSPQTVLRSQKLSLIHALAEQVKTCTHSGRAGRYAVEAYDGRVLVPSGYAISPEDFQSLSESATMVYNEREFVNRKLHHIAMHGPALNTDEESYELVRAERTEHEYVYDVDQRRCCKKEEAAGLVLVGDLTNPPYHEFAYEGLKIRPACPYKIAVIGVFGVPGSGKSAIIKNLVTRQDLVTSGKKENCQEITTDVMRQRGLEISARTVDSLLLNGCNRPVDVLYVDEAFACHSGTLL
NSP2 full ctr – selectivity test for CHIKV nsP2 protease inhibitors: full-length NSP2 | shares compounds with nsP2pro primary | Potency, µM (series often up to 50.7 µM), without a hit: top-dose activity change, negative = inhibition, most hits filed as inhibitors | Full-length CHIKV NSP2 protease enzymatic counterscreen | 410 compounds, 39% hits; further: nearly all actives have a fitted effect of over 65% in size
Furin counter – inhibits human furin in a CHIKV nsP2 protease selectivity counterscreen. shares compounds with nsP2pro primary. Recombinant human furin enzymatic counterscreen, fluorogenic substrate. Potency, µM (top dose mostly 50.6 µM), inactives show top-dose activity change, negative = inhibition, most hits filed as inhibitors. 410 compounds, 6% hits
NS23 peptide cs – blocks CHIKV nsP2 protease cleavage of endogenous NS2/3 peptide; 410 compounds, 34% hits; Purified CHIKV nsP2 protease, endogenous NS2/3 peptide cleavage; AID 1964103; Potency, µM (highest dose often 51 µM), inactives show top-dose activity change, negative = inhibition, actives largely listed as inhibitors; shares compounds with nsP2pro primary; further: nearly all actives have a fitted effect of over 55% in size
Papain counter – selectivity counter-screen for CHIKV nsP2 protease inhibitors: papain; shares compounds with nsP2pro primary; purified papain protease activity, enzymatic inhibition; Potency, µM (titrated, usually from 51 µM), for the others: at the highest dose activity change, negative = inhibition, hits mostly inhibitors; 410 compounds, 5% hits; AID 1964104
nsP2pro confirm – confirmation of CHIKV nsP2 protease inhibitors; 410 compounds, 43% hits; CHIKV nsP2 protease enzymatic activity, qHTS; Potency, µM (doses to about 25.5 µM), inactives show at the top dose activity change, negative = inhibition, usual class: inhibitors; shares compounds with nsP2pro primary; further: nearly all actives have a fitted effect of over 75% in size
HCV NS3 counter – HCV NS3/4A protease inhibition, counterscreen; shares compounds with nsP2pro primary; HCV NS3/4A protease biochemical counterscreen; Potency, µM (series often up to 50.9 µM), hits mostly inhibitors; 410 compounds, 20% hits; AID 1964106; further: nearly all actives have a fitted effect of over 55% in size
Active calls of the source: *; i = inactive; ? = inconclusive; ! = not confirmed by another sample; [ ] = another dose, or the depositor's remark. The entries come from a sample that favours hits as a whole. The call rests on the fitted dose curve. On the % scale 0 is the no-effect control and ±100 the full control effect; potency means the concentration at half of the fitted maximal effect.

SMILES | nsP2pro primary | others
Cc1ccc(-c2cc3n(n2)CCCN(C(=O)CCN2C(=O)NC(C)(C)C2=O)C3)cc1C | i
C=C1C(=O)OC2C1C(O)CC1(C)C(O)CCC(C=O)C21 (centres undefined) | ? | CHIKV nsP2 cell=-6%;NSP2 full ctr=-11%;Furin counter=-2%;NS23 peptide cs=-18%;Papain counter=-11%;nsP2pro confirm=-24%;HCV NS3 counter=i
C=C(C)CNc1ccc(C(C)C(=O)O)cc1 (centres undefined) | 8.8µM* | CHIKV nsP2 cell=1%;NSP2 full ctr=-5%;Furin counter=-5%;NS23 peptide cs=-14%;Papain counter=-5%;nsP2pro confirm=-16%;HCV NS3 counter=i
COc1ccccc1CC(=O)Nc1cccn2nc(C(C)C)nc12 | -11%
CCCCC[C@@H](O)CC[C@H]1[C@@H]2Cc3cccc(OCC(=O)O)c3C[C@@H]2C[C@@H]1O | -2%
O=C(O)C(Cl)Cl | 1%
COCCOc1cnc2ccn([C@H](C)c3nnc4c(F)cc(-c5cnn(C)c5)cn34)c(=O)c2c1 | ? | CHIKV nsP2 cell=3%;NSP2 full ctr=-26%;Furin counter=-17%;NS23 peptide cs=-13%;Papain counter=3%;nsP2pro confirm=?;HCV NS3 counter=i
N#Cc1ccnc(N2C(=O)CC[C@H]2C(=O)N(c2cncc(F)c2)[C@H](C(=O)NC2CC(F)(F)C2)c2ccccc2Cl)c1 | ? | CHIKV nsP2 cell=?;NSP2 full ctr=-24%;Furin counter=-3%;NS23 peptide cs=-4%;Papain counter=-7%;nsP2pro confirm=-9%;HCV NS3 counter=?
O=C(c1ccc(CN2C(=O)NC3(CCOCC3)C2=O)cc1)N1CCc2ccccc2C1 | 1%
COc1ccc(CNc2ccc(S(=O)(=O)Nc3nccs3)cc2)c(O)c1 | -6%
CCOC(=O)c1c(NC(=O)c2nc(SCC)ncc2Cl)sc(C(C)=O)c1C | -5%
C/C(=C1\CCOC(=O)S1)N(C=O)Cc1cnc(C)nc1N | 5%
CN(C)CCCNC(=O)c1ccc(-c2cnc3c(O)cccc3c2)cc1 | i
Cc1noc(C2CN(C(=O)c3cc(-c4ccco4)[nH]n3)CC2c2ccccc2)n1 (centres undefined) | 10µM* | CHIKV nsP2 cell=8%;NSP2 full ctr=8.2µM*;Furin counter=-9%;NS23 peptide cs=?;Papain counter=-13%;nsP2pro confirm=9µM*;HCV NS3 counter=?
Cc1ccc(C)c(OCc2cc(C(=O)N3CCC(N4CCSCC4)CC3)no2)c1 | -12%
CC(C)C(=O)N1Cc2ccccc2NC(=O)C12CCNC2 (centres undefined) | -8%[39.2 µM]
CC(C)C[C@H]1C(=O)N2CCC[C@H]2[C@]2(O)O[C@](NC(=O)[C@@H]3C[C@@H]4c5cccc6[nH]cc(c56)C[C@H]4N(C)C3)(C(C)C)C(=O)N12 | -12%
C=C1CC[C@@H](O)[C@]2(C)CC[C@H]3C(=C)C(=O)O[C@@H]3[C@@H]12 | 12%
CC(=O)O[C@@H]1CC2C(C)(C)C(=O)C=C[C@]2(C)C2CC[C@@]3(C)[C@H](c4ccoc4)OC(=O)[C@H]4O[C@]43[C@@]21C (some centres undefined) | ? | CHIKV nsP2 cell=-15%[17.6 µM];NSP2 full ctr=?;Furin counter=-5%[17.3 µM];NS23 peptide cs=-27%[17.2 µM];Papain counter=?;nsP2pro confirm=?;HCV NS3 counter=i
Cc1ccc(CNc2ncnc3ccc(-c4sc(C)nc4C)cc23)o1 | -4%
C=C1C[C@]23C[C@H]1CC[C@H]2[C@@]12CC[C@H](O)[C@@](C)(C(=O)O1)[C@H]2[C@@H]3C(=O)O | -9%
Cc1ccc(NC(=O)Nc2ccc3c(c2)N(C)C(=O)c2ccccc2S3)c(C)c1 | -8%
COC1(O[C@H]2CC[C@H]3[C@@H]4CC[C@H]5C[C@@H]6S[C@@H]6C[C@]5(C)[C@H]4CC[C@]23C)CCCC1 | 2%
C[C@]12CCC[C@](C)(C(=O)O)C1CCC13C=C(CO)C(CCC12)C3 (some centres undefined) | -8%
COc1ccnc(NC(=S)N2CCN(c3cc(C(F)(F)F)cc(C(F)(F)F)c3)CC2)c1 | i
SMILES | nsP2pro primary | others
Oc1ccc(NCc2ccccc2OCc2ccccc2)cc1 | 3µM* | CHIKV nsP2 cell=12µM*;NSP2 full ctr=?;Furin counter=-8%;NS23 peptide cs=18µM*;Papain counter=-7%;nsP2pro confirm=?;HCV NS3 counter=21µM*
CNS(=O)(=O)c1ccccc1Nc1nc(Nc2ccc(N3CCN(C)CC3)cc2OC)ncc1Br | 59%
COc1nc2ccc(Br)cc2cc1[C@@H](c1ccccc1)[C@@](O)(CCN(C)C)c1cccc2ccccc12 | 1.2µM* | CHIKV nsP2 cell=?;NSP2 full ctr=?;Furin counter=-13%;NS23 peptide cs=?;Papain counter=-25%;nsP2pro confirm=7.1µM*;HCV NS3 counter=i
CCN1Cc2ccccc2NC(=O)C12CCNC2 (centres undefined) | 8.9µM* | CHIKV nsP2 cell=?;NSP2 full ctr=6.4µM*;Furin counter=-22%;NS23 peptide cs=14µM*;Papain counter=-4%;nsP2pro confirm=8.9µM*;HCV NS3 counter=3.6µM*
Cc1ccc([S+](=O)([O-])N2CCCCC23Cc2ccccc2NC3=O)cc1 (centres undefined) | i
c1ccc(-n2cc(CN3CCCN(Cc4cccs4)CC3)nn2)cc1 | i
COc1ccccc1/C=C/C(=O)NCCc1nc2ccccc2n1CCOc1ccc(C)cc1 | 0%
O=C(Nc1ccc(F)c(C(F)(F)F)c1)Nc1cccc(-c2ccncc2)n1 | 4%
C[C@@H]1O[C@@H](O[C@H]2[C@H](Oc3cc(O)c(C(=O)CCc4ccc(O)cc4)c(O)c3)O[C@H](CO)[C@@H](O)[C@@H]2O)[C@H](O)[C@H](O)[C@H]1O | 0%
CN(C)Cc1nnc(C2CC(NC(=O)c3cc(-c4ccsc4)n[nH]3)C2)n1C (centres undefined) | -1%
Cc1nc(C2CCN(C(=O)Cc3ccccc3)CCN2C(=O)Cc2ccccc2)n[nH]1 (centres undefined) | ? | CHIKV nsP2 cell=1%;NSP2 full ctr=?;Furin counter=-2%;NS23 peptide cs=?;Papain counter=-2%;nsP2pro confirm=?;HCV NS3 counter=?
CCOc1ccc(-c2nc(CNC(=O)Nc3ccccc3)c(C)o2)cc1 | -18%
Cc1cc(C)nc(NC(=S)N2CCN(c3cc4ccccc4cn3)CC2)c1 | -5%
CCCCc1nc2cc(/C=C/C(=O)NO)ccc2n1CCN(CC)CC | 43%
CN(Cc1ccc(-c2ccc(C#N)cc2)o1)c1ccc(N2CCN(C(=O)OC(C)(C)C)CC2)cc1 | -4%
Nc1ccccc1 | 0%
Cc1ccccc1COC1CN(C(=O)C2CCN(C(=O)C3CC3)CC2)C1 | i
Cc1ccsc1[C@@H]1CCN(Cc2ccc(-c3ccn[nH]3)o2)C[C@H]1O | 3.5µM* | CHIKV nsP2 cell=?;NSP2 full ctr=?;Furin counter=0%;NS23 peptide cs=?;Papain counter=-3%;nsP2pro confirm=8µM*;HCV NS3 counter=?
Cc1cccc(CS(=O)(=O)c2ncc(Cl)c(C(=O)NCc3ccccc3)n2)c1 | 3.5µM* | CHIKV nsP2 cell=2.6µM*;NSP2 full ctr=9.2µM*;Furin counter=-6%;NS23 peptide cs=6.5µM*;Papain counter=-7%;nsP2pro confirm=4.5µM*;HCV NS3 counter=?
COc1ccc(C(=O)Nc2ccc(N(C)Cc3ccccc3)c(C(=O)O)c2)cc1 | 5µM* | CHIKV nsP2 cell=-7%;NSP2 full ctr=5.2µM*;Furin counter=?;NS23 peptide cs=13µM*;Papain counter=-4%;nsP2pro confirm=8µM*;HCV NS3 counter=3.3µM*
Cc1ccc(S(=O)(=O)Nc2cnccc2C(=O)Nc2nc(-c3cccc(C)c3)cs2)cc1 | 3%
